# High-throughput results deposited in PubChem by ICCB-Longwood Screening Facility, Harvard Medical School.
# Mtb MenB inh: M. tuberculosis MenB inhibitors, primary screen, biochemical, absorbance; inhibition, % (no concentration beside the values); MenB enzyme assay, absorbance read-out; AID 540299, 2011; actives 0.43% (n = 100,000); 1,4-dihydroxy-2-naphthoyl-CoA synthase (Mycobacterium tuberculosis (strain ATCC 25618 / …; in the data active = inhibition above about 21%, passing the limit was not always enough
# Target sequence (P9WNP5 whole entry, looked up): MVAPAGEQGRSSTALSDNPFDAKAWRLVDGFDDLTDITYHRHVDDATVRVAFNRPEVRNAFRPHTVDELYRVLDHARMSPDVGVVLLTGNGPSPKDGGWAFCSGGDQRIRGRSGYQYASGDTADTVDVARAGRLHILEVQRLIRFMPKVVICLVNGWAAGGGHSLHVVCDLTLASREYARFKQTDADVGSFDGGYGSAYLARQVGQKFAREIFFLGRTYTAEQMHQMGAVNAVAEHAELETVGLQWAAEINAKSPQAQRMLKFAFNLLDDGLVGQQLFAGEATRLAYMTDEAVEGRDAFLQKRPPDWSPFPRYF
# Polio RdRp inh: poliovirus RdRp elongation inhibitors, primary screen, biochemical, fluorescence polarization, total intensity; Genome polyprotein (Poliovirus type 1 (strain Mahoney)), P03300; AID 588519, 2011; actives 0.66% (n = 150,000); poliovirus polymerase elongation; stronger effect = lower value; % elongation, % (compound at 16.7 µg/mL); in the data active = % elongation below about 90%
# MbtI inh: MbtI salicylate synthase inhibitors, primary screen, biochemical, fluorescence intensity. purified MbtI enzyme, fluorescence intensity read-out. P9WFX0. AID 493033, 2011. inhibition, % (concentration not given with the values). actives 0.89% (n = 100,000); in the data active = inhibition mostly above about 56%, no sharp cut-off; inactive = mostly below about 77%
# Numbers without * were called inactive; / = not tested or not shown. Hits are enriched below; roughly 1.4% of the tested compounds scored in any of these assays.
SMILES,Mtb MenB inh,Polio RdRp inh,MbtI inh
CCn1c2ccccc2c2cc(NC(=O)C(C)OC(=O)c3cccn3C)ccc21 (configuration not stated),-14,20*,17
C=CCNc1nc(-c2ccc(OC)cc2)cs1,-5,110,/
CCOC(=O)c1cccc(NC(=O)NCc2noc3ccccc23)c1,-33,103,4
CC1(C)N=C(c2c(F)c(F)c(F)c(F)c2F)N(O)C1(O)c1ccccc1 (configuration not stated),17,99,-2
O=c1sn(-c2ccc(F)c(Cl)c2)c(=O)n1C1Cc2ccccc2C1,9,95,83*
CCOC(=O)C1C(=O)C=C(c2ccc(NS(C)(=O)=O)cc2)CC1c1ccco1 (configuration not stated),-41,102,14
CN(c1ccccc1)C(C(=O)NC1CCCC1)c1ccc(Cl)cc1 (configuration not stated),/,/,7
CCCCCc1ccc(Nc2cn[nH]c(=O)c2Cl)cc1,4,97,6
Cc1nc2cccnc2n1CCNC(=O)Nc1cccc2ccccc12,27*,101,39
Cc1ccc2c(CC(=O)Nc3ccccc3C(F)(F)F)coc2c1C,/,118,/
CCO/C=N/c1oc(-c2ccccc2)nc1C#N,10,103,100
CCN1C(=O)/C(=C2\SC(=S)N(NC(=O)c3ccccc3)C2=O)c2ccccc21,-17,101,/
Cc1cc(C)nc(SCCSc2nc(C)cc(C)n2)n1,34*,100,-11
O=C1CCCC2=C1C1(O)C(=O)c3ccccc3C1(O)O2 (configuration not stated),-31,78*,14
CC1CCCN(C(=O)C(Cc2ccccc2)NS(=O)(=O)c2ccc3c(c2)CCC(=O)N3)C1 (configuration not stated),-12,103,-2
O=C(Nc1ccc(-c2cn3ccsc3n2)cc1)c1ccc2c(=O)n3c(nc2c1)CCCCC3,-6,103,0
Nc1nc2c(s1)CCc1c-2cnn1-c1ccccc1,3,42*,/
CCc1ccc(C(=O)NCc2ccc3c(c2)OCO3)cc1,1,103,-14
COCCn1c(C)cc(/C=N/n2c(-c3ccccc3C)n[nH]c2=S)c1C,-37,82*,96*
C=C(C)CC1N(CCc2ccccc2)C(=O)C2C(C(=O)O)C3C=CC21O3 (configuration not stated),-58,104,-9
C=C/C=C(\C=C(C)C)N(C(=O)NC1CCCCC1)C1=NCCCS1,29*,102,-1
Cc1ccc(Cn2c(=O)c3ccccc3n3c(SC4CCOC4=O)nnc23)cc1 (configuration not stated),-16,110,-2
O=C(O)CCC(=O)Nc1ccc(C(=O)N2CCCCC2)cc1,-2,105,/
O=C1c2ccccc2C(=O)c2c1oc1c3c(ccc21)OCN(CC1CCCO1)C3 (configuration not stated),-27,88*,1
COc1ccccc1NS(=O)(=O)c1ccc2oc(=S)n(CN(C)CCC#N)c2c1,-18,85*,5
SMILES,Mtb MenB inh,Polio RdRp inh,MbtI inh
CSc1ncc2c(n1)-c1ccccc1N(C)S2(=O)=O,0,101,65
CC1(C)CC(=O)c2c(nn(-c3ccccc3)c2N)C1,-2,99,-8
CCOC(=O)c1c(NC(=O)c2ccc(Cl)cc2Cl)n[nH]c1N,2,96,-4
Cc1ccc(S(=O)(=O)NCCSc2cc(C(F)(F)F)nc3ccccc23)cc1,1,103,-1
CCN1CCN(Cc2c(O)ccc3oc(C)c(C(=O)Nc4cccc(C(F)(F)F)c4)c23)CC1,/,104,/
O=C(/C=C/c1ccccc1)Nc1ccc2c(c1)OCO2,-29,107,-18
CCc1ccc(CN2CCC(O)CC2)cc1,36*,99,-11
NC(=O)CCN1C(=O)C2C3C=CC(C3)C2C1=O (configuration not stated),-2,104,/
Brc1cnn(Cc2ccccc2)c1,9,102,-10
CCCN1CC=C2C(C#N)=C(N)C(C#N)(C#N)C(c3ccc(OCC(N)=O)cc3)C2C1 (configuration not stated),-64,92,19
N#C/C(=C\Nc1cc(C(F)(F)F)cc(C(F)(F)F)c1)S(=O)(=O)Cc1ccc(Cl)cc1,-8,107,2
O=C(Nc1ccc(N2CCOCC2)cc1)C1CC(=O)N(Cc2ccccc2)C1 (configuration not stated),11,102,13
COC(=O)c1nnn(-c2nonc2N)c1CSC#N,5,102,74*
Cn1c(C2CC2)n[nH]c1=S,-52,108,17
CS(=O)(=O)Nc1ccc(C(=O)CSc2nnc3n2CCCCC3)cc1,7,104,4
FC(F)(F)c1cc(C(F)(F)F)n2[nH]c(=S)nc2n1,-103,98,96*
CC1CCC/C(=C/Nc2ccc3c(c2)OCO3)C1=O (configuration not stated),-91,103,-207
Cc1cc(=O)[nH]c2c(C)c(Cl)ccc12,29*,101,2
O=C1C=CC(=O)N1CCc1ccccc1,/,102,93*
N#CCOc1ccc(Cl)c(Cl)c1,17,100,-1
CCc1ccc(NC(=O)N2CCCCC2C)cc1 (configuration not stated),-7,104,-17
COc1ccc(CNC(=O)CSc2nc3cc4c(cc3cc2C#N)OCCO4)cc1,23,102,6
O=c1oc2ccccc2n1Cc1ccc(C(F)(F)F)cc1,-4,101,-8
c1ccc(-c2nnc(-c3cccnc3)nc2-c2ccccc2)cc1,0,98,-46
Cc1cccc(N(C)C(=O)C2CCN(S(=O)(=O)c3cccc4nonc34)CC2)c1,/,102,/
SMILES,Mtb MenB inh,Polio RdRp inh,MbtI inh
COc1c(O)cc2c(c1O)C1OC(CO)C(O)C(O)C1OC2=O (configuration not stated),43*,99,3
O=C(c1ccccc1O)N1CCOCC1,-7,112,/
ON=C(Cc1ccccc1)Cc1ccccc1,-16,104,-9
COc1ccc(C)cc1NC(=O)CSc1ccc(-c2ccccn2)nn1,/,81*,/
Nc1c(-c2ccccc2)nc2sccn12,81*,94,88*
O=C(O)CCC(=O)c1ccc(I)cc1,/,101,4
CC1CCCCC1N(C)C1CCN(CCCNC(=O)/C=C/c2ccccc2Cl)CC1 (configuration not stated),-11,101,2
NNC(=O)c1cc(=S)nc[nH]1,-35,97,99*
COc1ccc(OCCSc2nc(C)cc(=O)[nH]2)cc1,51*,102,12
Cc1nn(-c2ccccc2)c2c1C(=O)CC(c1ccco1)C2 (configuration not stated),-26,103,/
CCOC(=O)c1c(C)n(C)c2ccc(O)cc12,-3,107,7
O=S(=O)(NN=Cc1cn(-c2ccccc2)nc1-c1ccco1)c1ccc(Cl)cc1,-5,102,90*
CO[C@@H]1[C@H](OC(N)=O)C(O)[C@H](Oc2ccc3c(O)c(NC(=O)c4ccc(O)c(CC=C(C)C)c4)c(=O)oc3c2C)OC1(C)C (some centres not stated),-7,101*,-4
COc1ccc2sc(N(CCN(C)C)C(=O)Cc3ccccc3)nc2c1,-17,99,-5
CC(=O)N1N=C2c3ccccc3CCC2C1c1cccs1 (configuration not stated),1,112,0
O=C(CCSc1nnc2ccccn12)Nc1cccc(-c2nc3ccccc3s2)c1,-11,102,32
Cc1cccc(-c2nc(S(=O)(=O)c3ccccc3)c(N3CCN(c4ccccc4)CC3)o2)c1,/,104,/
Cc1cc(N)cc2[nH]c(-c3ccc(N)cc3)nc12,-7,66*,/
